Measurements: PubChem BioAssay (NCI)
Compounds without any hit were thinned out: in the full panel of roughly 83,000, 20% have a hit.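 The test compound was applied at a single concentration to cells in 96-well plates for 48 hours, and percent growth was recorded.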 A number with no mark means an inactive call. The source made the active and inactive calls. Rule for the calls: active = growth percent below 10; inactive = the rest.

Tested on: MDA-MB-468 breast
Experiment: NCI-60 one-dose screen, 48 h (100 = growth as untreated, 0 = no growth, -100 = all killed)
Conditions: 10 µM unless noted

Row | Structure (SMILES) | growth
1 | Cc1ccc(-c2csc(NC(=O)CSc3nc(-c4ccccc4)cc(=O)[nH]3)n2)cc1 | 108%
2 | COC1OCC(OS(=O)(=O)c2ccc(C)cc2)C(OC(=O)c2ccccc2)C1OC(=O)c1ccccc1 (stereo not given) | 13%
3 | O=C(Nc1ccc(Cl)cc1)c1cc(NCc2cc(O)ccc2O)ccc1O | 81.2%
4 | CCc1cc(C)cc(O)c1 | 94.7%
5 | O=C(/C=C/c1ccc(F)cc1)Nc1cccc2cccnc12 | -19.1% (active)
6 | c1ccc(Sc2ccccc2)cc1 | 102%
7 | N#Cc1ccc(S(=O)(=O)Nc2ccc(-c3cnc(N)[nH]3)cc2)cc1 | 97.7%
8 | CCC1CCCCN1C(=S)N/N=C(\C)c1ccccn1 (stereo not given) | -2.96% (active)
9 | Cc1ccc2nc3c(cc2c1)CSc1nnc(-c2ccc[nH]c2=S)n1N3 | 111%
10 | CC1(C)CC[C@]23CC[C@]4(C)[C@H](CC[C@@H]5[C@@]6(C)CC[C@H](N)C(C)(C)[C@@H]6CC[C@]54C)[C@H]2[C@H]1OC3 | 0.703% (active)
11 | O=C1NC(=Nc2ccc(O)cc2)S/C1=C\c1cccc(Cl)c1 | 44.5%
12 | O=C1c2ccc3c4c(ccc(c24)C(=O)N1CCCNCc1ccccc1F)C(=O)N(CCCNCc1ccccc1F)C3=O | -95.1% (active)
13 | Clc1ccc2oc3c(OCCCn4ccnc4)c4ccccc4nc3c2c1 | 66.5%
14 | COc1cc(/C=C/c2cc(/C=C/c3ccc(O)c(OC)c3)n(C(=O)Nc3ccc(F)cc3)n2)ccc1O | -14.6% (active)
15 | O=C1/C(=C/c2ccccc2[N+](=O)[O-])COc2ccc(O)c(O)c21 | -58% (active)
